MCL1-BIM inh: inhibitors of human MCL1 binding to BIM-BH3 peptide | inhibition, % at 10.9 µM | 320,000 tested, 0.68% active | AID 2057 | Q07820 | GST-MCL1 / FITC-Bim-BH3 fluorescence polarization;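 active means inhibition above the mean inhibition of all tested compounds plus 3 SD, set per campaign, cut at about 40% in these data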;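 further: 0% = DMSO wells and 100% = unlabeled Bim-BH3 peptide control; higher means more loss of mP so more displacement of Bim peptide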
Target sequence (Q07820 whole entry, looked up): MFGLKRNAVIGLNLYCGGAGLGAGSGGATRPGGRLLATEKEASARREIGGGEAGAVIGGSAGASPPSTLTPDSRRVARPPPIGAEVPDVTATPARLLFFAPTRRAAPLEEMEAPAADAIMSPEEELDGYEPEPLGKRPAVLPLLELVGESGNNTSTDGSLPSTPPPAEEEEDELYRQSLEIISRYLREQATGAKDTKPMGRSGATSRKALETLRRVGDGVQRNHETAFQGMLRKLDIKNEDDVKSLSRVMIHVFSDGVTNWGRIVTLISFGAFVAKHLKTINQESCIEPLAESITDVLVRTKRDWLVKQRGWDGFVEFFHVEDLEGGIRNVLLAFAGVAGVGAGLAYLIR
MEX-5 binding: C. elegans MEX-5 TCR-2 RNA binding activity; Q9XUB2; 300,000 tested, 0.38% active; activity score (negative = inhibition of binding), % at 10 µM; MEX-5/FITC-TCR2 RNA binding, fluorescence polarization; stronger effect = lower value;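 active means inhibition past about -25% in most replicates, and total fluorescence under double the plate's negative control median, limit read from the data; inconclusive means replicates evenly split on the limit, or fluorescence at least double controls; inactive means too little inhibition in most replicates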;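 further: 0% = DMSO and -100% = 5 µM competing unlabeled TCR2 RNA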
BCLXL inh: Bcl-xL (human) inhibition; inhibition, % at 10.9 µM; GST-Bcl-xL / FITC-Bim BH3 peptide fluorescence polarization; 320,000 tested, 0.7% active; Q07817; AID 2129;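 active means inhibition above the mean of all tested compounds plus 3 SD, cutoff set per campaign, cut at about 30% in these data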;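 further: 0% = DMSO wells and 100% = unlabeled Bim-BH3 peptide competitor; inhibitors lower millipolarization by displacing the labeled peptide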
Target sequence (Q07817 whole entry, looked up): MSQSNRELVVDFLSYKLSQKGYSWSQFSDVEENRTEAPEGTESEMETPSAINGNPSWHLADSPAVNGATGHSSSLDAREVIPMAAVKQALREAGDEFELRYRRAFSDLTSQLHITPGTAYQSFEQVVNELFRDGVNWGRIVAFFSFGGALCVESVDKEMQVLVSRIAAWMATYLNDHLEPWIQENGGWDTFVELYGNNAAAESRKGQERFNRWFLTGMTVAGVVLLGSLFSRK
E coli Lon inh: inhibits E. coli Lon protease. P0A9M0. purified E. coli Lon protease, fluorescence polarization. inhibition, % at 7.94 µM. 360,000 tested, 0.42% active; in the data active means inhibition above about 13%, passing the limit was not always enough;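 further: 0% = enzyme with probe and DMSO and 100% = no enzyme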
GLD-1 RNA inh: GLD-1-TGE RNA interaction inhibition (C. elegans); Q17339; purified GLD-1 + fluorescein TGE RNA, fluorescence polarization; inhibition, % at 5.96 µM; 320,000 tested, 0.44% active;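 active means percent inhibition above a per-plate cutoff, the plate mean of test compounds plus 3 SD, cut at about 30% in these data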;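 further: 0% = DMSO wells with GLD-1 and probe and 100% = wells lacking GLD-1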
* marks the source's active call; other numbers are inactive results; u = inconclusive; x = no result given. The list is not random: actives were taken first. Their share in the collection is about 1.4%.

SMILES | MCL1-BIM inh | MEX-5 binding | BCLXL inh | E coli Lon inh | GLD-1 RNA inh
Oc1ccccc1C=Nc1cccc2ccccc12 | 10 | 1 | 12 | 2 | 5
Clc1cccc(CSc2nc3ccncc3[nH]2)c1 | 1 | -52* | 4 | 15 | 7
COc1ccc(NC(=O)c2noc3c2CCC3)cc1 | 36 | -3 | 10 | 2 | 0
Cn1c(N)c(C(=O)CSc2nnc(C3CC3)n2-c2ccccc2)c(=O)[nH]c1=O | x | x | x | 5 | -2
COc1ccc(-n2c(O)c(/C=N/NS(=O)(=O)c3ccc(C)c([N+](=O)[O-])c3)c3ccccc3c2=O)cc1OC | -96 | 7 | 41* | -166 | -33
Cc1ccc(C(=O)N/C(=C/c2ccco2)C(=O)Nc2cccc(C(=O)O)c2)cc1 | 11 | -1 | 16 | x | 19
CC(C)OCCCn1c(=NC(=O)c2ccncc2)c(C#N)cc2c(=O)n3ccccc3nc21 | 37 | -5 | 34* | -3 | 17
Cn1c(N)c(C(=O)COC(=O)c2cc(-c3ccco3)nc3ccccc23)c(=O)n(Cc2ccccc2)c1=O | 43* | -5 | 19 | x | -4
Cc1cc(C(=O)NNC(=O)CCCCC(=O)NNC(=O)c2cc(C)[nH]n2)n[nH]1 | 11 | -37* | -1 | -10 | 7
CCOC(=O)NC(=O)/C(C#N)=C\Nc1ccc(Cl)cc1Cl | 0 | -1 | 2 | 1 | 2
CCN(CC)CCN1C(=O)C(=O)/C(=C(/O)c2ccc(S(=O)(=O)N3CCOCC3)cc2)C1c1ccc(Cl)cc1 (stereo unspecified) | 3 | -3 | 3 | 3 | -2
COC(=O)C1C(O)C(C)C(O)C(C)(O)/C=C\C=C(/C)C(=O)Nc2c(C)c(OC(C)=O)c3c(c2O)C(=O)C(C)=C2OCOC(=C23)/C(C)=C/C(C)(O)C(O)C(C)C1O (stereo unspecified) | -1 | -5 | 50* | 1 | 7
CC(=O)Nc1ccc(S(=O)(=O)NCc2ccc(C)cc2)cc1 | -4 | 2 | -4 | 5 | -7
CN1C=C/C(=C\c2cc[n+](C)c3ccccc23)c2ccccc21 | x | -67* | x | 7 | x
Cc1cc(C(=O)NNC(=O)c2cccc([N+](=O)[O-])c2)n[nH]1 | 10 | x | 0 | 4 | -1
COCCN(CCOC)Cc1c(O)ccc2c1O/C(=C\c1ccc(C)o1)C2=O | 24 | u | 34* | -67 | -4
Cc1ccc(-c2nc(N=Nc3ccc(O)cc3)n[nH]2)cc1 | 0 | -5 | 3 | -21 | -5
O=C(Cc1ccc(Cl)cc1)Nc1cccnc1Cl | x | x | x | 4 | x
COc1ccccc1CN(C(=O)CCl)C(C(=O)NC1CCCCC1)c1ccncc1 (stereo unspecified) | 29 | x | 30* | 25* | 25
O=C(/C=C/c1cccs1)N1CCC2(CC1)Oc1ccc(Cl)cc1C(=O)C21CC(c2ccc(Cl)cc2)=NO1 (stereo unspecified) | 0 | -2 | 3 | 16 | 9
CCn1c(C)c(C2=CCN(S(=O)(=O)c3ccccc3)CC2)c2ccccc21 | -1 | 1 | 20 | -3 | 32*
CCCCNC(=O)CC1Nc2ccccc2NC1=O (stereo unspecified) | 28 | -12 | 32* | 5 | 30
COc1ccc(-c2nc3n(c2C)Cc2ccccc2-3)cc1 | 41* | -2 | 46* | 7 | 4
CCN1CCN(c2nc3c(C)cccn3c(=O)c2/C=C(\C#N)S(=O)(=O)c2ccc(C)cc2)CC1 | 48* | -7 | 52* | -10 | 18
COC(=O)c1ccccc1NC1=C/C(=N\S(=O)(=O)c2cccs2)c2ccccc2C1=O | 5 | -1 | 2 | -3 | 4
SMILES | MCL1-BIM inh | MEX-5 binding | BCLXL inh | E coli Lon inh | GLD-1 RNA inh
CC(=O)NC12CC3CC(C1)CC(C(=O)OCC(=O)Nc1ncc(Cl)c(C)c1Cl)(C3)C2 | 36 | -4 | 37* | -1 | 14
Cc1cc(NC(=O)CSc2nc3c(c(=O)n2CCc2ccccc2)SC(C)C3)no1 (stereo unspecified) | 0 | 0 | 31* | 0 | -5
O=C(/C=C/[C@H]1O[C@@H](n2ccc(=O)[nH]c2=O)[C@H](O)[C@@H]1O)NCc1ccc2c(c1)OCO2 | x | x | x | -6 | x
CCN1/C(=C2\SC(=S)N(Cc3ccccc3)C2=O)Sc2ccccc21 | 4 | -26* | 3 | -2 | -2
OCC[C@@H]1C[C@@H](O)[C@H](O)[C@]2(OCCc3ccccc32)O1 | 0 | 0 | 7 | 8 | -2
c1ccc(-c2nn3c(Cn4nnc5ccccc54)nnc3s2)nc1 | 48* | -4 | 38* | 0 | 14
CN(C)c1ccc(/C=N/NC(=O)c2ccccn2)cc1 | 4 | 15 | -1 | -3 | 8
O=C(/C=C/c1ccc(O)c(O)c1)OC(Cc1ccc(O)c(O)c1)C(=O)O (stereo unspecified) | 28 | -53* | 20 | 2 | 2
O=C(NNc1ccc([N+](=O)[O-])cc1)Nc1ccccc1 | 6 | 0 | 3 | 3 | 3
COC(=O)Oc1ccc(/C=C/C(=O)OC(C)C)cc1OC(=O)OC | 12 | 1 | 6 | 7 | 3
COc1ccc(-c2[nH]ncc2CNC(C)c2cn(C)nc2C)c(F)c1 (stereo unspecified) | 13 | 3 | 68* | -1 | 8
Cc1ncc(CO)c(/C=N/NC(=O)c2cc(Br)ccc2O)c1O | 20 | -82* | 5 | -4 | 0
CCC1c2ccc(C)n2CCN1C(=O)Nc1ccccc1OC (stereo unspecified) | 50* | -6 | 50* | 16 | 50*
CC1C(c2ccccc2)OCCN1C(=S)NC(=O)c1ccccc1 (stereo unspecified) | x | x | x | -8 | x
O=C(O)COc1ccccc1/C=N/Nc1ccc(S(=O)(=O)Nc2ccc(Cl)cc2)cc1[N+](=O)[O-] | 10 | -2 | 14 | -4 | 0
CC(=O)ON1C(C)(C)CC(OC(=O)c2ccccc2)CC1(C)C | -3 | -1 | 0 | -5 | 0
Nc1c(C(=O)CSc2nnc(Cc3ccccc3)o2)c(=O)[nH]c(=O)n1C1CC1 | 6 | x | 5 | 8 | 4
CC(=O)c1cc(NC(=O)c2cccc(C(F)(F)F)c2)c(=O)oc1/C=C/N(C)C | -85 | -36* | -44 | -62 | -72
COc1c(C(=O)Nc2ccc(Br)cn2)ccc2ccccc12 | 0 | 3 | 57* | -3 | 5
CCN(CC)CCN1CCn2c3c(c4cc(C)ccc42)CCCC31 (stereo unspecified) | 46* | -13 | 36* | 8 | 10
CCC(=O)NCCn1ccc2ccccc21 | 3 | -3 | 2 | -5 | 0
O=C(O)CC/C(=C\c1ccc(Cl)c([N+](=O)[O-])c1)c1nc2ccccc2s1 | 6 | 2 | 8 | 1 | -8
COc1ccc(C2CC(c3cccs3)=NN2c2ccc(C=O)cc2)cc1 (stereo unspecified) | -62 | -47* | -13 | x | -41
CCNc1nn2ccccc2c1/C=C(\C#N)C(=O)OCC | -1 | -63* | 4 | 4 | 14

Assay outcomes from PubChem BioAssay.
